Tcruzi_prolif: blocks T. cruzi growth in NIH3T3 culture. T. cruzi beta-gal in NIH3T3, GalScreen luminescence, 90 h. inhibition, % at 8.34 µM. 77,000 compounds, 5.9% hits. AID 624255;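 active = mean inhibition above about 93%, with at least 55% of replicates each passing it, limit read from the data, passing the limit was not always enough; inconclusive = only one of those two conditions holds; inactive = neither condition holds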
Pf_Dd2_inh: blocks growth of Plasmodium falciparum Dd2 parasites. AID 1159554. P. falciparum Dd2 growth, SYBR Green, 72 h; active compounds read low. activity change, % at 10 µM. 94,000 compounds, 2.3% hits; in the data active = activity change below about -80%; inconclusive = no clear call, values can overlap the other calls
C_diff_growth: inhibitors of Clostridium difficile growth; Clostridium difficile clinical isolate growth, OD600, 24 h; active compounds read low; growth activity, negative = inhibition, % at 16 µg/mL (by protocol); 86,000 compounds, 0.25% hits; AID 1259249;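 active = mean growth activity at or below -80% and every replicate also at or below -80%; inconclusive = mean at or below -80% but some replicate above -80%; inactive = mean growth activity above -80%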;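 note: 0% = DMSO wells and -100% = levofloxacin 16 µg/mL wells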
An asterisk follows results filed as active; ? = inconclusive; · = no result given. Rows were chosen to be rich in hits. Some 6.7% of all compounds tested hit in one or more screens of this group.

SMILES Tcruzi_prolif Pf_Dd2_inh C_diff_growth
CC(C)CC#Cc1ccc2c(c1)O[C@@H](CN(C)Cc1cccc(F)c1)[C@H](C)CN([C@@H](C)CO)S2(=O)=O 51.1 -84.5* 5.0
COc1ccccc1C(=O)Nc1ccc2c(c1)OC[C@H](C)NC[C@H](C)[C@H](OC)CN(C)C2=O -44.5 -10.4 -1.4
CCCN(C)C[C@@H]1OCCCC[C@@H](C)Oc2ccc(NS(=O)(=O)c3ccc(C)cc3)cc2C(=O)N([C@H](C)CO)C[C@H]1C 53.7 -88.6* 6.0
C[C@@H]1CN([C@@H](C)CO)C(=O)c2cc(NC(=O)c3ccccc3)ccc2O[C@@H](C)CCCCO[C@H]1CN(C)S(=O)(=O)c1ccc(Cl)cc1 64.6 -84.4* 2.9
C[C@H](CO)N1C[C@H](C)[C@H](CN(C)CC2CC2)OCCCC[C@H](C)Oc2ccc(NC(=O)Nc3ccc4c(c3)OCO4)cc2C1=O 63.6 -75.2 5.0
OC[C@@H]1Nc2ccc(C3=CCCCC3)cc2[C@@H]2[C@H]1CCN2Cc1nccs1 · -78.2 -0.8
C[C@H]1CCCCO[C@H](CN(C)Cc2ccncc2)[C@@H](C)CN([C@@H](C)CO)C(=O)c2cc(NC(=O)Cc3ccccc3)ccc2O1 80.6 -3.3 -2.9
COCC(=O)N1CC(=O)N2[C@H](CO)[C@@H](c3ccc(C#CC(C)C)cc3)[C@H]2C1 · 45.1 -2.4
C[C@H](CO)N1C[C@H](C)[C@@H](CN(C)C(=O)Nc2ccc3c(c2)OCO3)Oc2c(NC(=O)c3nc4ccccc4s3)cccc2C1=O -240.1 -45.3 ·
O=C(Cc1ccncc1)NCC[C@H]1CC[C@H](NC(=O)C2CCC2)[C@H](CO)O1 -13.2 -0.6 ·
C[C@@H]1CCCCO[C@H](CN(C)S(=O)(=O)c2ccccc2)[C@@H](C)CN([C@@H](C)CO)C(=O)c2cc(NC(=O)C3CCCCC3)ccc2O1 44.7 -80.4* -2.2
Cc1cccc(S(=O)(=O)N2CC[C@@H]3[C@H]2c2cc(-c4ccccc4F)ccc2N[C@@H]3CO)c1 14.6 61.8 4.7
C[C@@H]1CCCCO[C@H](CN(C)Cc2ccc(C(F)(F)F)cc2)[C@@H](C)CN([C@H](C)CO)C(=O)c2cc(NC(=O)CCC(F)(F)F)ccc2O1 -51.7 -38.3 -0.5
C[C@H]1CN([C@@H](C)CO)S(=O)(=O)c2ccc(C#CCN(C)C)cc2O[C@@H]1CN(C)Cc1ccncc1 97.4* -27.1 1.2
Cc1ccc(-c2ccc3c(c2)O[C@H](CN(C)Cc2ccc(C(=O)O)cc2)[C@H](C)CN([C@H](C)CO)S3(=O)=O)cc1 18.3 -14.5 -1.9
Cc1ccc(S(=O)(=O)NC[C@@H]2CC[C@@H]3[C@@H](CN3Cc3ccccc3C(=O)O)O2)cc1 · 20.5 -4.2
C[C@H]1CCCCO[C@H](CN(C)S(=O)(=O)c2ccccc2)[C@@H](C)CN([C@@H](C)CO)C(=O)c2cc(NC(=O)C3CCCCC3)ccc2O1 36.2 -84.3* -7.1
CN1[C@@H]2c3ccc(C4=CCCC4)c(=O)n3C[C@@H]2[C@@H](CO)[C@@H]1C(=O)NCc1ccccc1F 73.6 · 2.3
C[C@@H]1CN([C@@H](C)CO)C(=O)c2c(c3ccccc3n2C)-c2ccccc2CO[C@@H]1CN(C)Cc1ccc(O)cc1 · -41.7 -7.0
C[C@@H]1CN([C@H](C)CO)C(=O)c2cc(NS(=O)(=O)c3cccs3)ccc2O[C@@H](C)CCCCO[C@H]1CN(C)Cc1ccncc1 36.2 -9.3 3.0
C[C@@H]1CN([C@@H](C)CO)C(=O)c2cc(NC(=O)Cc3cn(C)c4ccccc34)ccc2O[C@H]1CN(C)C(=O)Nc1cccc2ccccc12 1.1 -55.6 ·
C[C@H]1CN([C@@H](C)CO)C(=O)c2cccc(NC(=O)Nc3ccc4c(c3)OCO4)c2O[C@@H]1CN(C)Cc1ccc(C(=O)Nc2ccccc2N)cc1 · -85.2* 4.6
COc1ccc(NC(=O)Nc2ccc3c(c2)C(=O)N([C@H](C)CO)C[C@H](C)[C@@H](CN(C)C(=O)Nc2ccc(C(F)(F)F)cc2)OCCCC[C@@H](C)O3)cc1 112.3 -66.3 -7.7
C[C@@H]1CCCCO[C@H](CN(C)S(=O)(=O)c2ccccc2)[C@H](C)CN([C@@H](C)CO)C(=O)c2cc(NC(=O)C3CCCCC3)ccc2O1 38.5 -73.2 -2.8
C[C@@H]1CCCCO[C@H](CN(C)Cc2ccc(C(F)(F)F)cc2)[C@@H](C)CN([C@@H](C)CO)C(=O)c2cc(NC(=O)CCCN(C)C)ccc2O1 62.1 -88.2* 1.1
SMILES Tcruzi_prolif Pf_Dd2_inh C_diff_growth
C[C@@H]1CN([C@H](C)CO)C(=O)c2cc(NC(=O)Nc3cccc4ccccc34)ccc2O[C@@H](C)CCCCO[C@H]1CN(C)Cc1ccc(C(F)(F)F)cc1 122.9 -84.9* 9.3
CC(C)CC#Cc1ccc2c(c1)O[C@H](CN(C)CC1CCOCC1)[C@@H](C)CN([C@@H](C)CO)S2(=O)=O 105.6 -70.2 16.0
C[C@@H]1CCCCO[C@@H](CN(C)Cc2ccc3c(c2)OCO3)[C@@H](C)CN([C@@H](C)CO)C(=O)c2cc(NC(=O)CCCN(C)C)ccc2O1 -35.7 -47.7 3.2
C[C@@H]1CN([C@@H](C)CO)C(=O)c2cc(NC(=O)C3CCCCC3)ccc2O[C@@H](C)CCCCO[C@@H]1CN(C)S(=O)(=O)c1ccccc1 38.0 -51.5 -1.9
C[C@H]1CCCCO[C@H](CN(C)C(=O)C2CCCCC2)[C@@H](C)CN([C@@H](C)CO)C(=O)c2cc(NS(C)(=O)=O)ccc2O1 17.2 9.4 -5.7
C[C@H]1CN([C@@H](C)CO)C(=O)Cc2cc(NC(=O)C3CC3)ccc2O[C@H]1CN(C)S(=O)(=O)c1ccc(F)cc1 24.2 -3.0 -5.6
COc1cccc(NC(=O)N2C[C@@H](O)COC[C@H]3O[C@H](CC(=O)NCCCN4CCOCC4)CC[C@@H]32)c1 · 14.4 6.5
CN(C)c1ccc2c(c1)[C@@H]1C[C@@H](CC(=O)NCc3ccccc3)O[C@H](CO)[C@@H]1O2 37.8 9.2 ·
Cc1noc(C)c1NC(=O)N[C@@H]1CC[C@H](CC(=O)NCCCN(C)C)O[C@H]1CO 87.0 4.1 ·
COCC#Cc1ccc2c(c1)O[C@H](CN(C)S(=O)(=O)c1ccc(C)cc1)[C@H](C)CN([C@H](C)CO)S2(=O)=O 76.3 -34.0 7.0
O=C(C[C@H]1CC[C@H](NC(=O)CN2CCOCC2)[C@@H](CO)O1)NCCc1ccncc1 2.8 18.0 ·
CCC(=O)N1CC[C@H]2[C@H](CO)Nc3ccc(C#Cc4ccc(OC)cc4)cc3[C@H]21 · -70.5 6.9
O=C(Nc1ccc(F)cc1)N1CCCCN2[C@H](CO)[C@H](c3ccc(C#Cc4ccccc4)cc3)[C@@H]2C1 18.7 -82.6* -11.3
C[C@H]1CCCCO[C@@H](CN(C)Cc2ccncc2)[C@@H](C)CN([C@@H](C)CO)C(=O)c2cc(NC(=O)Nc3cccc4ccccc34)ccc2O1 99.3* -15.2 -11.2
COc1cc(CN2CC3(CCN(C(=O)c4cccnc4)CC3)c3c([nH]c4cc(OC)ccc34)[C@@H]2CO)cc(OC)c1 · -89.4* -0.7

Source: PubChem (Broad Institute)
